ChEMBL document CHEMBL3988442, “University of Dundee, Small-Polar-MMV Screening Library” (2021)
Among all 85,000 compounds or so, about 440 (0.52%) showed an effect of 50% or more. The sample as a whole holds a higher share of strong results than the screen did.

Assay: In vitro enzyme assay to detect hydrolysis of chlorophenol red-beta-D-[…] directly proportional to the number of Toxoplasma stably expressing beta-galactosidase
Format: functional, organism-based, Toxoplasma gondii
Set-up: scale not given: in the data most compounds retested in dose-response had high values

Row | SMILES | Percent Effect (10 µM) | Percent Effect (50 µM)
1 | CN1CCCC1CCSc1nc(N)c(C#N)cc1C#N (stereo unspecified) | – | -0.4089%
2 | O=C(NCc1cn2ccccc2n1)c1ccc(=O)oc1 | – | -17.09%
3 | COc1ccc(NC(=O)Cn2nc(C)c(C)cc2=O)cc1 | -1.054% | –
4 | O=C(NCCNc1ncccn1)C1CC(=O)N(Cc2ccccc2)C1 (stereo unspecified) | 14.32% | –
5 | Cc1ccc(CN2Cc3nnn(C)c3C(COCC3CC3)C2)s1.O=C(O)C(F)(F)F (stereo unspecified) | -9.58% | –
6 | CCNC(=O)N1CCNCC1 | – | 13.83%
7 | N[C@@H]1CCO[C@H]1c1ccnn1-c1ccccc1 | – | -18.85%
8 | CCS(=O)(=O)Cc1nnnn1-c1ccccc1 | -0.7088% | –
9 | COCCC(C)Nc1c[nH]nc1-c1ccccn1 (stereo unspecified) | – | 4.849%
10 | Cc1ccc(CN(CCCn2ccnc2)Cc2c(F)cccc2F)s1.O=C(O)CC(O)(CC(=O)O)C(=O)O | 36.95% | –
11 | Cn1ncc(C(=O)N2CCN(S(C)(=O)=O)CC2)c1Cl | 77.51% | –
12 | CC(c1cccnc1)N(C)C(=O)c1ccccc1C#N (stereo unspecified) | – | -2.098%
13 | O=C(NCCSCc1cccc(Cl)c1)C1CNCCO1 (stereo unspecified) | – | 4.575%
14 | O=C(CN1CCN(C(=O)c2ccco2)CC1)NC1CC1 | – | 54.85%
15 | CCOc1cc(CNCc2ccccn2)ccc1O | – | 12.08%
16 | CCS(=O)(=O)NCCNCc1ccc(Cl)cc1F | – | -9.661%
17 | N#CCC(=O)Nc1ccccc1I | – | 0.5556%
18 | OC1CCN(c2ccnc(NCCc3ccccc3Cl)n2)CC1 | -8.745% | –
19 | Cn1ncc(C(=O)N2CCN(C(=O)c3ccco3)CC2)c1Cl | 75.62% | –
20 | O=C1CNCN1Cc1ccccc1 | – | 2.533%
21 | Cc1cc(C)n(CC(=O)NCCc2ccc[nH]2)n1 | – | -10.28%
22 | COc1c(CNC2(c3noc(C)n3)CCC2)c(C)nn1C.Cl | 55.08% | –
23 | NCCCc1nc(-c2ccncc2)cs1 | – | -3.15%
24 | CCC(=O)NC1CCCc2nc(N(C)C)ncc21 (stereo unspecified) | – | 69.08%
25 | CC(C)OCCN1CCN(C(=O)c2cc[nH]n2)CC1 | – | -2.714%

Row | SMILES | Percent Effect (10 µM) | Percent Effect (50 µM)
26 | COCC(=O)N1CCCN(Cc2cnn(C)c2)CC1 | – | 1.219%
27 | CCc1cccc(NC(=O)C2CCCN(C(C)=O)C2)c1 (stereo unspecified) | – | 4.153%
28 | Cc1nccc(CNc2ncc(C(N)=O)cc2Cl)n1 | – | -11.46%
29 | CC(=O)N1CCN(c2ncnc3cc4c(cc23)OCCO4)CC1 | 56.5% | –
30 | COc1ccc(C(CO)N(C)Cc2ccncc2)cc1 (stereo unspecified) | – | 7.987%
31 | Cn1nnnc1SCCNC(=O)c1cccc2ccnn12 | -7.372% | –
32 | COCCC1(CN2CCC(C(N)=O)C2)CCC1 (stereo unspecified) | – | 68.22%
33 | CCS(=O)(=O)CCNC(C)(CO)C1CCCCC1 (stereo unspecified) | – | -6.595%
34 | Cc1ccc(N)c(C)n1 | – | 4.322%
35 | COc1ccccc1NC(=O)CC#N | – | 50.64%
36 | CC(=O)c1ccc(F)cc1NCC(=O)NC1CC1 | – | 5.192%
37 | Oc1ccccc1CN1CCCCCC1c1cccs1 (stereo unspecified) | 10.91% | –
38 | Cc1ccccc1C1(O)CCN(Cc2ncc[nH]2)C1 (stereo unspecified) | – | -4.711%
39 | CC(C)c1ccc(S(=O)(=O)C(C)C(N)=O)cc1 (stereo unspecified) | – | -3.645%
40 | CC(C)Nc1oc(-c2ccc(S(=O)(=O)N(C)C)o2)nc1C#N | -12.9% | –
41 | CCN(Cc1c(F)cccc1Cl)c1cc(C2CCNCC2)nc(C)n1 | 79.97% | –
42 | Cc1ccc(Cn2cc(Br)c(NS(C)(=O)=O)n2)cc1 | 20% | –
43 | CC(C)(C)OC(=O)NCCCOC1CCNCC1 | – | 10.6%
44 | CCn1nc(C)c2nnn(CC(=O)Nc3ccccc3)c(=O)c21 | 1.414% | –
45 | Cc1ccc(C(=O)N2CCN(C(C)C(N)=O)CC2)s1 (stereo unspecified) | – | 98.87%
46 | COCCOCC(=O)Nc1ccnn1-c1ccc(Cl)cc1 | 0.922% | –
47 | Cn1nc(C(=O)NC2CC2)cc1NC(=O)C1CC1 | -1.586% | –
48 | O=C(c1cc(-c2cccs2)cs1)N1CCSCC1 | -31.67% | –
49 | Cc1ccccc1-n1cnnc1SCCOCC1CCCO1 (stereo unspecified) | -4.234% | –
50 | O=C(NCc1cccnc1)c1cn2cccnc2n1 | – | -2.314%

Row | SMILES | Percent Effect (10 µM) | Percent Effect (50 µM)
51 | COc1c(C)cnc(CN(C)C)c1C | – | 0.7571%
52 | CCc1cc(N2CCCC(CN)C2)n2nccc2n1 (stereo unspecified) | – | 8.07%
53 | N#Cc1c(Cl)nsc1NCC1(c2ccccc2)CCC1 | 79.2% | –
54 | COC(=O)C(C)SCc1noc(C2CC2)n1 (stereo unspecified) | – | 1.688%
55 | CC(Nc1cccc2c1OCCO2)C(=O)Nc1ccc(Cl)cc1 (stereo unspecified) | 6.519% | –
56 | Nc1ncccc1CN1CCN(C2CCOCC2)CC1 | – | 4.597%
57 | OC1(c2ccccc2)CCCNCC1 (stereo unspecified) | – | 3.493%
58 | COc1cc(Br)c(CN)cc1OC | – | 44.43%
59 | CC(C)(C)Nc1nc(-c2cccnc2)c(-c2ccnc(NCCO)n2)s1 | 85.15% | –
60 | O=C(CCN1C(=O)CCC1=O)OCCc1cccs1 | – | -8.658%
61 | Cc1cc(C)n(CC(=O)N2CC(C)OCC2(C)C)n1 (stereo unspecified) | – | 5.036%
62 | Cc1ccc(F)c(NC(=O)N2CCOCC2CO)c1 (stereo unspecified) | – | 2.099%
63 | CN1CCc2nc(NC(=O)c3cncc(Br)c3)sc2C1 | – | -4.285%
64 | Cn1nc2c(cc1=O)CN(c1nc3ccccc3s1)CC2 | -0.5196% | –
65 | CCn1nc2c(cc1=O)CN(c1ncnc3sccc13)CC2 | 58.75% | –
66 | Cc1noc(CN(C)Cc2cncn2C(C)C)n1 | – | -12.13%
67 | Cc1cc(C2CCCN(CC(=O)Nc3nc4c(s3)CCC4)C2)n[nH]1 (stereo unspecified) | 56.52% | –
68 | CN1CCC(c2n[nH]cc2-c2ccnc(N)c2)C1 (stereo unspecified) | -7.314% | –
69 | CN(C)C(=O)CNC(CO)c1ccc(Cl)c(F)c1 (stereo unspecified) | – | 52.18%
70 | CCCOc1ccccc1CCCNc1ncnc2oc(C)nc12 | 12.3% | –
71 | O=C(NCCO)c1nnsc1-c1ccc(Cl)cc1 | – | -1.39%
72 | CCc1ccccc1OCC(=O)N1CCOCC1c1ncon1 (stereo unspecified) | 7.498% | –
73 | NC(=O)C[C@@H](N)c1ccc(Cl)cc1 | – | 0.4297%
74 | CCNC(=O)C1CCN(C(=O)Cc2cccc(O)c2)C1 (stereo unspecified) | – | -5.389%
75 | COCCNc1nc(-c2ccc(O)cc2O)cs1 | – | 0.3364%

Row | SMILES | Percent Effect (10 µM) | Percent Effect (50 µM)
76 | CNC(=O)NC(=O)CSc1ccccc1F | – | -1.003%
77 | OC1(C2CCCCC2)CCNCC1 | – | 0.8115%
78 | CC(C)C(=O)N1CCN(c2ncnc3cc4c(cc23)OCCO4)CC1 | 49.63% | –
79 | COCCNC(=O)c1cn(CC2CCCNC2)nn1 (stereo unspecified) | – | -4.648%
80 | CCN1CCN(S(=O)(=O)c2c(F)cccc2F)CC1 | – | -8.353%
81 | Cn1cc(CN(C(=O)c2ccc(N)nc2)C2CC2)cn1 | – | 96.08%
82 | O=C(COc1ccc2c(c1)OCO2)NCc1ccco1 | -39.93% | –
83 | CC(CCc1ccc(O)cc1)NCCN1CCOCC1 (stereo unspecified) | – | -1.81%
84 | O=C(CNc1ccc(Br)cc1)NCc1ncc[nH]1 | – | 5.475%
85 | CCC1=NC(SCC(=O)c2ccc(OC)cc2)c2cc(CC)sc2N1 (stereo unspecified) | 50.44% | –
86 | COC(=O)CCN1CCNC(=O)C1c1cccs1 (stereo unspecified) | – | -1.577%
87 | Clc1ccc2nc(N3CCC(NCCCC4CCOC4)CC3)sc2c1 (stereo unspecified) | -1.385% | –
88 | c1csc(-c2noc(C3CCCOC3)n2)c1 (stereo unspecified) | -3.059% | –
89 | Cc1cc(C(=O)NC(C)c2ccncc2)ncn1 (stereo unspecified) | – | 8.375%
90 | C[C@H](N)c1ccc(Cl)s1 | – | 6.702%
91 | CC1CCCN(CCCN)C1 (stereo unspecified) | – | 8.539%
92 | CCc1cc(N[C@@H]2C[C@H]3CC[C@@H]2C3)n2nccc2n1 | 9.168% | –
93 | Cc1[nH]c2ccccc2c1-c1ccnc(NC[C@H](O)CO)n1 | 15.34% | –
94 | CN1N=C(C(=O)NC2CCCc3occc32)CCC1=O (stereo unspecified) | – | 1.103%
95 | Cn1nnc(NC(=O)c2ccc(C#N)cc2F)n1 | – | -8.268%
96 | CCC(NC(=O)CCC(=O)OC)c1ccccc1 (stereo unspecified) | – | -2.759%
97 | COCCn1cncc1CN1CCCC(C)(c2ccccc2)C1 (stereo unspecified) | 0.6483% | –
98 | CCCC(O)CNS(=O)(=O)c1cc(F)cc(F)c1 (stereo unspecified) | – | -5.662%
99 | CC(=O)N[C@H]1CCO[C@@H](c2cccc(NC(=O)c3ccc(=O)[nH]n3)c2)C1 | 71.09% | –
100 | CC(C)N(C)S(=O)(=O)NCCCN(C)c1ccccc1 | – | 0.05674%

Row | SMILES | Percent Effect (10 µM) | Percent Effect (50 µM)
101 | CCOc1cccc(NC(=O)NCCN(C)C)n1 | – | -13.49%
102 | CCC(C#N)NC(=O)c1ccc(Oc2cccnc2)cc1 (stereo unspecified) | -3.821% | –
103 | O=C(NCCN1CCOCC1)c1cc(-c2ccccc2Cl)[nH]n1 | -1.617% | –
104 | Cc1noc(CCCNC(=O)CNC(=O)c2cc3ccccc3[nH]2)n1 | 4.234% | –
105 | CCS(=O)(=O)N1CCOCC2(CCN(c3ccccn3)C2)C1.O=C(O)C(F)(F)F (stereo unspecified) | -1.246% | –
106 | CN1C(=O)[C@H]2CN(Cc3cccc(Cl)c3F)C[C@H]2C1=O | – | -8.035%
107 | O=C(CC1CC1)N1CCC2(CC1)CN(c1cccnc1)C(=O)CO2.O=C(O)C(F)(F)F | -21.74% | –
108 | Cc1nn(C)c2c(NCCCn3cccn3)nc(C(C)C)nc12 | 10.17% | –
109 | CC(=O)N1CCC(c2n[nH]cc2-c2ccnc(N)c2)C1 (stereo unspecified) | 20.34% | –
110 | Oc1cc(C2CCCCN2Cc2cccs2)nc(-c2ccccn2)n1 (stereo unspecified) | 91.06% | –
111 | O=C(NCC1(O)CCNC1)c1ccc(F)c(O)c1 (stereo unspecified) | – | -8.112%
112 | CC(=O)NCc1ccc(C(C)=O)s1 | – | 3.848%
113 | CCc1nnc(Nc2cc(C)nc(C3CCN(c4ncccn4)C3)n2)s1 (stereo unspecified) | 8.527% | –
114 | O=C(CNC(=O)c1cccs1)c1ccccc1 | – | -23.7%
115 | CNC1CCN(Cc2ncc(C)c(OC)c2C)CC1 | – | 36.04%
116 | CSCC(=O)NC(C1CCNCC1)[C@H]1C[C@@H](O)C1 (stereo partly specified) | – | 54.38%
117 | CCn1cc(-c2cc(C(F)(F)F)nc(NC3CCCC3)n2)c(C)n1 | 70.55% | –
118 | COc1ccc(NS(=O)(=O)c2cnc(NC(C)=O)s2)cc1 | 74.55% | –
119 | Cc1csc(CCNC(=O)CSCC#N)n1 | – | -3.488%
120 | CC(C)NC(=O)C1CN(C(=O)CCc2ccccc2)CC12CCOCC2 (stereo unspecified) | 56.76% | –
121 | Cc1cnc(N)nc1NCC(O)CN1CCCCC1 (stereo unspecified) | – | 10.92%
